Measurements: PubChem BioAssay (NCI)
Compounds without any hit were thinned out: in the full panel of roughly 83,000, 20% have a hit.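 Activity criterion: percent growth below 10, measured after cells in 96-well plates were exposed to a single compound concentration for 48 hours.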 Unmarked numbers belong to inactive results. Activity calls are given as the source filed them.

Assays:
Experiment in all cases: NCI-60 one-dose screen, 48 h (100 = growth as untreated, 0 = no growth, -100 = all killed)
Conditions in all cases: 10 µM unless noted
EKVX NSCLC = test system: EKVX NSCLC
UO-31 renal = test system: UO-31 renal
TK-10 renal = test system: TK-10 renal
ACHN renal = test system: ACHN renal
CAKI-1 renal = test system: CAKI-1 renal
A498 renal = test system: A498 renal
CCRF-CEM leukemia = test system: CCRF-CEM leukemia
MOLT-4 leukemia = test system: MOLT-4 leukemia
RPMI-8226 leukemia = test system: RPMI-8226 leukemia
OVCAR-8 ovarian = test system: OVCAR-8 ovarian
OVCAR-5 ovarian = test system: OVCAR-5 ovarian
OVCAR-4 ovarian = test system: OVCAR-4 ovarian
SK-OV-3 ovarian = test system: SK-OV-3 ovarian
IGROV1 ovarian = test system: IGROV1 ovarian
OVCAR-3 ovarian = test system: OVCAR-3 ovarian
HS 578T breast = test system: HS 578T breast
NCI/ADR-RES ovarian = test system: NCI/ADR-RES ovarian
T-47D breast = test system: T-47D breast
SN12C renal = test system: SN12C renal
SR leukemia = test system: SR leukemia

Row | Structure (SMILES) | growth (EKVX NSCLC) [%] | growth (UO-31 renal) | growth (TK-10 renal) | growth (ACHN renal) [%] | growth (CAKI-1 renal) | growth (A498 renal) | growth (CCRF-CEM leukemia) | growth (MOLT-4 leukemia) | growth (RPMI-8226 leukemia) | growth (OVCAR-8 ovarian) | growth (OVCAR-5 ovarian) [%] | growth (OVCAR-4 ovarian) | growth (SK-OV-3 ovarian) | growth (IGROV1 ovarian) | growth (OVCAR-3 ovarian) | growth (HS 578T breast) | growth (NCI/ADR-RES ovarian) [%] | growth (T-47D breast) | growth (SN12C renal) | growth (SR leukemia)
1 | CCC(C)(C)C(=O)O[C@H]1C[C@@H](C)C=C2C=C[C@H](C)[C@H](CC[C@@H]3C[C@@H](O)CC(=O)O3)[C@H]21 | 51.7 | 52.1% | 83.1% | 14.7 | -33.5% (active) | -38.8% (active) | 62.5% | 72.8% | 62.7% | 48% | 87.1 | 86.6% | 70% | 28.8% | 85.7% | 42.4% | 25.5 | 92.1% | – | –
2 | COc1cccc2c1O/C(=C\c1c([N+](=O)[O-])ncn1C)C2=O | – | 78.7% | 109% | 89 | 92.8% | 100% | -7.36% (active) | 85.3% | -17% (active) | 94.4% | 108 | 106% | 93.4% | 97.4% | 106% | 111% | 98.1 | 106% | 104% | 62.8%
3 | O=C(Nc1cccc(-n2cc(-c3ccncc3)c(-c3ccc(O)c(Cl)c3)n2)c1)Nc1ccc(Cl)c(C(F)(F)F)c1 | – | -18.9% (active) | -15% (active) | 10.7 | -30.9% (active) | 37.6% | 1.32% (active) | -20.6% (active) | -27.4% (active) | -44.7% (active) | 39.4 | -5.46% (active) | 4.82% (active) | -20.9% (active) | -21.1% (active) | -0.107% (active) | 11.3 | -10% (active) | 9.97% (active) | 3.22% (active)
4 | COc1ccc(Nc2nccc(N3CCN(c4c5ccc(Cl)cc5nc5ccc(OC)cc45)CC3)n2)cc1 | – | 47.5% | 59.2% | 57.8 | 71.5% | 62.9% | 4.07% (active) | -2.31% (active) | 29.5% | 73.2% | 97.1 | 46.6% | 107% | 75.7% | 67.5% | 80.3% | 75.9 | 48.7% | 68.5% | 21.1%
5 | ClC1=C(Cl)C(=C2C(Cl)=C(Cl)C(Cl)=C2Cl)C(Cl)=C1Cl | 105 | 81% | 94.1% | – | – | 88.2% | – | 82.1% | – | 97.7% | 115 | 100% | 91.6% | 108% | 114% | 94.1% | 105 | 79.5% | 98.5% | 103%
6 | CC/C=C\C=C/C(=O)N/C=C/CC1Cc2cccc(O)c2C(=O)O1 (configuration not stated) | 88.8 | – | 109% | 145 | 69.5% | 47.9% | – | 47.5% | – | 90.5% | 91 | 80.2% | 63.9% | 79.1% | 86% | 50.7% | 57.2 | 67.2% | 101% | -67.6% (active)
7 | COc1ccc(Cn2c(NCCCN(C)C)nc(=O)n(Cc3ccc(F)cc3)c2=O)cc1 | – | 63.6% | 110% | 105 | 83.1% | 95.6% | 114% | 84.9% | 95.7% | 98.9% | 109 | 93.1% | 86.3% | 84.7% | 87% | 93.3% | 109 | 83.4% | 95.4% | –
8 | Nc1nonc1-c1nc2ccccc2n1CC(=O)Nc1ccc2c(c1)COC2=O | – | 60.6% | 94.7% | 92.2 | 74.5% | 63.7% | – | 101% | 99.1% | 94.3% | 94 | 93% | 90.9% | – | 94.2% | 65.9% | 85.6 | 85.8% | 92.2% | –
